# In PubChem BioAssay (NCI):
# Compounds without any hit were thinned out: in the full panel of roughly 83,000, 20% have a hit.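 The test compound was applied at a single concentration to cells in 96-well plates for 48 hours, and percent growth was recorded.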 Unmarked numbers belong to inactive results. Active and inactive are the calls of the source. How the source made its calls: active means growth percent below 10; inactive means the rest.
# Key:
# Test in all cases: NCI-60 one-dose screen, 48 h (100 = growth as untreated, 0 = no growth, -100 = all killed)
# Conditions in all cases: 10 µM unless noted
# NCI-H23 lung = system: NCI-H23 lung
# NCI-H226 lung = system: NCI-H226 lung
# NCI-H322M lung = system: NCI-H322M lung
# HOP-62 NSCLC = system: HOP-62 NSCLC
# NCI-H460 lung = system: NCI-H460 lung
# HOP-92 NSCLC = system: HOP-92 NSCLC
# NCI-H522 lung = system: NCI-H522 lung
# A549/ATCC NSCLC = system: A549/ATCC NSCLC
# 786-0 renal = system: 786-0 renal
# COLO 205 colon = system: COLO 205 colon
# DU-145 prostate = system: DU-145 prostate
# K-562 leukemia = system: K-562 leukemia
# MALME-3M melanoma = system: MALME-3M melanoma
# MDA-MB-231 breast = system: MDA-MB-231 breast
# RXF 393 renal = system: RXF 393 renal
# SF-268 CNS = system: SF-268 CNS
# SF-295 CNS = system: SF-295 CNS
# SF-539 CNS = system: SF-539 CNS
# UACC-257 melanoma = system: UACC-257 melanoma
# M14 melanoma = system: M14 melanoma
Compound,growth (NCI-H23 lung),growth (NCI-H226 lung) [%],growth (NCI-H322M lung) [%],growth (HOP-62 NSCLC),growth (NCI-H460 lung),growth (HOP-92 NSCLC),growth (NCI-H522 lung),growth (A549/ATCC NSCLC),growth (786-0 renal),growth (COLO 205 colon),growth (DU-145 prostate),growth (K-562 leukemia),growth (MALME-3M melanoma),growth (MDA-MB-231 breast),growth (RXF 393 renal),growth (SF-268 CNS),growth (SF-295 CNS),growth (SF-539 CNS),growth (UACC-257 melanoma),growth (M14 melanoma)
COc1cc(-c2ccc(-c3ccc(C(=N)N)s3)s2)cc(OC)c1OC,71.5%,89.4,69.1,69.9%,17.3%,33.6%,61.5%,32.8%,9.32% (active),-61.8% (active),36.2%,-33.6% (active),-90.7% (active),10%,54.1%,46.8%,51%,-35.6% (active),75.7%,-53.4% (active)
COC(=O)c1nc(-c2ccccc2)oc1S(=O)(=O)N1CCN(c2ccc(OC)cc2)CC1,89.1%,91.5,91.1,94.5%,98.5%,60%,48.3%,95.9%,60.9%,61.7%,86.5%,20.4%,77.4%,75.7%,84.9%,93.8%,103%,94.1%,83.4%,54.2%
CN1CC(c2ccccc2)C(C(=O)c2ccc(Br)cc2)C12C(=O)Nc1ccccc12 (stereo not given),96.2%,90.5,103,94.8%,99.4%,86.3%,83%,92.2%,97.8%,112%,104%,75.3%,99.4%,94.7%,92.6%,91.2%,93.9%,102%,103%,102%
CCOC(=O)c1c(C)nc2c(c1N)C(=O)C(=O)N2CCc1ccc(OC)c(OC)c1,67%,74,109,58.9%,88.2%,81.8%,31.9%,66%,82.9%,99.3%,89.7%,25.6%,79.1%,80.4%,83.8%,78.7%,63.3%,70%,46.8%,70.6%
COc1ccc(NC(=O)c2sc3nc(C)c(C(=O)c4ccccc4)cc3c2N)cc1,96.1%,97.2,64.7,97.7%,61.3%,111%,80.8%,52%,96.4%,108%,116%,94.2%,102%,98.6%,87.8%,104%,103%,102%,96.9%,106%
N#C/C(=C/C=C/c1ccccc1)S(=O)c1ccccc1 (stereo not given),-36.6% (active),12,10.4,-25.6% (active),-30% (active),-58.5% (active),-68.3% (active),2.3% (active),-89.7% (active),-56.4% (active),-89.5% (active),5.48% (active),-30.2% (active),-54.2% (active),-84% (active),-31.3% (active),-28.8% (active),-74.5% (active),-33.9% (active),-55.5% (active)
Cc1ccc(NC(=O)c2ccc(Nc3ncnc4c3cnn4-c3cccc(F)c3)cc2)cc1,99.6%,96.5,103,94.7%,102%,102%,96%,99.9%,95.8%,109%,104%,96.3%,101%,95.2%,92.5%,97.2%,103%,101%,98%,99%
CC(=O)Cc1nsc(NC(=O)c2cc(-c3cc(Cl)ccc3Cl)oc2C)n1,99.5%,94.5,104,102%,103%,112%,90.2%,98.8%,97%,115%,110%,102%,113%,101%,103%,98.8%,99.6%,102%,93.8%,102%
O=C1/C(=C/c2ccc(Br)cc2)COc2ccc(O)cc21,101%,95.5,95.6,99%,102%,99.9%,15.8%,91.1%,76.4%,86.8%,101%,9.11% (active),91.7%,85.9%,95.9%,89.8%,100%,92.5%,103%,83.7%
C#CCOc1cc(/C=N/Nc2nc(-c3ccc(OC)cc3)cs2)ccc1O,58.8%,89.6,92.4,97%,88.4%,86.3%,76.1%,74.2%,92.6%,103%,95.7%,59.1%,86.1%,96.5%,107%,94.3%,84.1%,93%,93.2%,94.2%
CCOC(=O)/C(=C\c1ccccc1Cl)P(=O)(OCC)OCC,46.6%,66.4,75.4,118%,61.9%,60%,34%,64.9%,75.8%,52.9%,36%,28.6%,71.2%,71%,42.8%,63.2%,96.7%,48.2%,61.9%,56.6%
C#CCOc1ccc(C2=NN(CCCC)C3N=C(Cl)c4ncn(CCCC)c4N23)cc1OCC#C (stereo not given),86.9%,90.5,88.8,90.4%,88.6%,73.6%,74.7%,80.3%,102%,103%,94.1%,71.2%,107%,91.7%,76.1%,90.1%,88.4%,101%,85.7%,92.2%
CC(C)=CCC[C@](C)(O)C1CC[C@]2(C)[C@@H]1CC[C@@H]1[C@@]3(C)CC/C(=N\OCCC#N)C(C)(C)[C@@H]3CC[C@]12C (stereo not given in full),72.5%,68,98.8,89.5%,79.6%,105%,68.7%,76.2%,86.2%,83.9%,83.9%,67.6%,71.8%,94.1%,109%,87.4%,97.9%,91.9%,86.1%,88.5%
Nc1ccc(Cl)c2c(=O)c3ccccc3[nH]c12,71.3%,77,99.8,105%,91.2%,99.4%,69.8%,80%,77.4%,90.7%,94.1%,83.5%,109%,91.5%,80.4%,92.9%,76.4%,83.5%,74.7%,91.1%
O=C(/C=C\c1ccc(O)c(O)c1)c1ccccc1O,86.5%,71.4,79.7,98.7%,61.5%,55.6%,-61.3% (active),55.7%,100%,80.6%,94.4%,73.4%,97.4%,69.3%,42.8%,69.5%,99.7%,59.3%,86.1%,93.5%
COc1ccc(-c2nc(SCCC(C)C)nc(N/N=C(/C)c3ccc(N)cc3)c2C#N)cc1,92.9%,88.9,86,89.9%,101%,96.8%,90.6%,98.4%,97.9%,109%,97.1%,94.3%,104%,82.3%,86.2%,92%,102%,87.9%,102%,111%
